Assay outcomes from PubChem BioAssay.
HIV TAR-Tat: HIV-1 TAR-Tat binding disruption; HIV-1 TAR RNA, Tat peptide displacement FRET; stronger effect = higher value; z-score (test concentration not listed); AID 1259389; actives 0.6% (n = 100,000); active means z-score of 3 or more in at least 2 runs
CDC25B-CDK2 inh: human CDC25B-CDK2/CyclinA binding inhibition; HTRF CDC25B-CDK2/CyclinA binding, anti-His/anti-Flag; stronger effect = higher value; P30305+P24941; AID 1259370; actives 0.72% (n = 94,000); z-score (test concentration not listed); in the data active means z-score above about 3.2
* = called active by the depositor; x = no result given. In the library only some 0.9% were active in any assay of this set; here they are far more common.

SMILES	HIV TAR-Tat	CDC25B-CDK2 inh
COc1ccc(-n2c(/C=C/c3c[nH]c4ccc(OC)cc34)nc3ccccc3c2=O)cc1	-1	-1.8
Cc1cccc(C)c1N1C(=O)N2CCCN2C1c1ccc(F)cc1 (centres undefined)	1.5	-0.54
Cn1c(C(=O)NCc2ccco2)cc2oc3ccccc3c21	x	-4.6
CCOc1cc(/C=C2\SC(=Nc3cccc(Cl)c3C)NC2=O)ccc1O	x	0.82
Nc1ccc2nn(-c3cccc(Cl)c3)nc2c1	4*	-0.74
CC(=O)Oc1cccc(O)c1	1.3	x
O=C1C[C@@H](c2ccccc2)Oc2cc(O)cc(O)c21	1.9	x
COC(=O)c1[nH]c2sc3c(c2c1N)CCCC3	7*	14*
CN1CCN(C(=O)c2oc3ccccc3c2NC(=O)c2ccc3c(c2)OCO3)CC1	3.5	x
CCOC(=O)C1CCN(c2cc(NCCCN(C)C)c3c4c(onc24)-c2ccccc2C3=O)CC1	1.1	-1.8
Cc1ccc(C)n1-c1ccc(Cl)cc1C(=O)O	14*	-2.1
O=C(O)c1cc2ncc(Br)cn2n1	18*	x
Cc1ccc(-c2nnn3c2nc(NCc2ccco2)c2ccccc23)cc1	1.2	-2
Cc1ncc(COP(=O)(O)O)c(C=Nc2ccc3ccccc3c2)c1O	x	14*
CN(CC1CCCO1)S(=O)(=O)c1ccc(C(=O)Nc2sc3c(c2C(N)=O)CCC3)cc1 (centres undefined)	7.6*	x
CCOC(=O)c1sc(N2C(=O)C(=O)/C(=C(/O)c3ccccc3)C2c2ccc(F)cc2)nc1C (centres undefined)	0.6	-2.9
O=C(O)CNc1cc(N2CCC(c3ccccc3)CC2)c2noc3c2c1C(=O)c1ccccc1-3	-6	5.1*
CCCc1nc2nc(C)cc(Nc3ccc(C)c(Cl)c3)n2n1	-0.05	-0.99
CCOC(=O)C(C#N)CCCOCC1CO1 (centres undefined)	x	-2.7
Cc1cc(O)c2c(c1O)C(=O)c1c(O)cc(C)c(O)c1C2=O	0.53	x
O=C(Cn1cnc2nc3c(cc2c1=O)CCCC3)Nc1ccc(F)cc1F	-2.8	-0.86
Cc1sc2ncnc(N3CCN(Cc4ccc5c(c4)OCO5)CC3)c2c1C	x	-0.27
Cc1cccc(C2Nc3cccc4cccc(c34)N2)c1	4.3	0.56
CC1CCC(NC(=O)C2(C)Cn3c(cc4occc43)C(=O)N2Cc2cccs2)CC1 (centres undefined)	10*	x
CC1=NN(c2cccc(C(=O)O)c2)C(=O)C1	0.21	-1.1
SMILES	HIV TAR-Tat	CDC25B-CDK2 inh
CC(=O)N1CCOc2ccc(S(=O)(=O)N3CCC(C(=O)NC4CCCC4)CC3)cc21	17*	x
CCCCNC(=O)CN1c2ccc(Br)cc2-c2ccccc2S1(=O)=O	0.24	-0.34
CN1C(=O)C(C)(C)c2cc(S(=O)(=O)N(C)CC(=O)N3CCc4ccccc4C3)ccc21	0.81	x
Cc1ccc(/C=C/c2nn3c(-c4ccoc4C)nnc3s2)cc1	0.92	-1.3
O=C1c2ccccc2-c2onc3c(N4CCN(C(=O)c5ccco5)CC4)cc(NCCO)c1c23	7.4*	0.78
CC(C)CCNC(=O)C1(C)CCC(=O)N1CCCOC(C)C (centres undefined)	1.2	-0.36
CC1(C)CC(=O)C2=C(C1)NC1=C(C(=O)c3ccccc31)C2c1cccs1 (centres undefined)	0.71	-0.39
COc1ccc(-c2csc3ncnc(NC4CC4)c23)cc1	-0.2	x
Oc1c(CN2CCOCC2)ccc2cccnc12	0.41	1.3
CC(=O)Nc1ncc(Cc2cccc(C(F)(F)F)c2)s1	x	0.13
O=C(CCCN1C(=O)S/C(=C/c2ccccc2)C1=S)Nc1ccccc1C(=O)O	0.82	-1.4
O=C1OC(c2ccccc2Cl)Sc2ccccc21 (centres undefined)	x	-0.83
CCc1ccc(C(=O)CC2(O)C(=O)N(C(C)C)c3ccccc32)cc1 (centres undefined)	-0.46	16*
COc1ccc2cc(C(=O)Nc3ccc(F)cc3)sc(=O)c2c1OC	3.9	0.7
Cn1c(=O)c2c(-c3ccccc3Br)n(-c3cccc4cccnc34)cc2n(C)c1=O	-2.6	16*
CC1(C)CC(=O)c2c(oc3ccc(NS(=O)(=O)c4ccc(Br)cc4)cc23)C1	-0.3	-0.39
CC(=O)Nc1ccc(NC(=O)c2nccnc2C(=O)O)cn1	x	11*
O=C(CS(=O)(=O)c1ccc(C(F)(F)F)cn1)NNS(=O)(=O)c1cccc(C(F)(F)F)c1	x	0.57
Cc1ccc(CNC(=O)Cn2nc(C)n3c(cc4occc43)c2=O)cc1	2.1	0.57
CCOC(=O)/C(C#N)=C/Nc1nnc(SCC#N)s1	x	-2.2
O=C(Nc1csc2ccccc12)N1CCN(c2ccc(C(F)(F)F)cn2)CC1	x	-2.4
CN1CCc2c(sc(N)c2C#N)C1	-0.14	x
CC1CCCN(c2cc(NCC(=O)O)c3c4c(onc24)-c2ccccc2C3=O)C1 (centres undefined)	-6	3*
CC(C)Oc1ccccc1-c1nnc2n1N=C(c1ccccc1)CS2	0.05	0.19
NC(=O)c1nc(Nc2ccccc2)sc1NC(=O)c1cc(-c2ccco2)nc2ccccc12	20*	x
SMILES	HIV TAR-Tat	CDC25B-CDK2 inh
O=C(O)CCC(=O)NCC(=O)c1ccc(F)cc1	x	-2.2
O=C(COc1ccccc1)Nc1nn2c(-c3ccco3)nnc2s1	32*	0.26
CC(C)CCN[C@H]1CS(=O)(=O)C[C@@H]1S(=O)(=O)c1ccc(Cl)cc1	-0.28	-1.8
CSc1ccc(CCNc2nc(-c3ccccc3)no2)cc1	0.84	x
Cc1cccc(N2CCN(c3cc(C(=O)O)c4cc(N)ccc4n3)CC2C)c1 (centres undefined)	6.5*	x
Cc1ccnc(Nc2nc(-c3ccc(O)cc3)cs2)c1	0.86	0.67
CCc1ccc(Nc2c3c(nc4ncnn24)CCC3)cc1	1.9	-1.1
CCOc1nc2cnccc2n(CC(=O)N2CCCC2)c1=O	1	x
O=C1C2C(c3ccccc3)OC3(C(=O)c4ccccc4C3=O)C2C(=O)N1c1ccc(F)c(Cl)c1 (centres undefined)	1.4	0.7
CCCCC#Cc1cncc(C(=O)NNC(=O)c2ccccc2)c1	x	-1.4
O=C(CSc1ccsc1[N+](=O)[O-])Nc1c(F)cc(F)cc1Br	2.9	1.5
N#CC1=C2SCN(c3ccc(F)cc3)CN2C(=O)CC1c1cccc(F)c1 (centres undefined)	-3.9	6.4*
CCOc1ccc(-c2cc(C(=O)O)c3cc(Br)ccc3n2)cc1	1.9	-2.4
O=C(O)CSc1ccc(F)cc1	0.74	x
COc1ccc(CNc2cc(-c3ccccc3)nc3nncn23)cc1	0.51	3.9
Cc1ccc(S(=O)(=O)Nc2cc(Cl)c(O)c3ncccc23)cc1	1.5	14*
CC1CC(C)CN(c2cc(NCC(=O)O)c3c4c(onc24)-c2ccccc2C3=O)C1 (centres undefined)	-5.8	12*
COCc1nc2ccccc2n1CC(C)C	0.88	-1.1
CCC(=O)n1/c(=N/C(=N)N)nc(C)c2ccc(C)cc21	x	9*
C(=C\c1nn2cnnc2s1)/c1ccco1	21*	-0.67
CC(C)CNc1nc(Oc2ccc(OC(C)C)nn2)nc(N2CCOCC2)n1	1.1	-0.37
CCCN1CCN(CCCN=C2NS(=O)(=O)C(c3ccc(C(C)C)cc3)=C2C)CC1	-0.9	-0.97
Cc1cc(C)n(-c2nc3c(c(=O)n2CC(=O)NC(C)(C)C)CCCC3)n1	1.3	x
Cc1c2c(=O)n(-c3nc4ccccc4s3)[nH]c2cc(=O)n1Cc1ccc(C(=O)O)cc1	24*	13
